Experimental data from PubChem BioAssay.
Values without a mark were called inactive. Active and inactive are the calls of the source.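 The calls were made as follows, unless noted: active = mean inhibition above 46.5%, the solvent-only control mean plus 3 SD; inactive = the rest.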

What was measured:
[1] = system: transactivating tegument protein VP16 (Human herpesvirus 1); assay: VP16 transactivation reporter inhibitors, counter-screen for SRC2 inhibitor project, cell-based, luminescence, single concentration (AID 652007; in the data active = inhibition above about 36%); conditions: cell-based VP16 transactivation luciferase reporter, at 8.9 µM, active compounds read high
[2] = target: Nuclear receptor coactivator 2 (Homo sapiens) (UniProt Q15596); assay: SRC2 coactivator transcriptional activity inhibitors, confirmation, cell-based, luminescence, HEK293, triplicate (AID 652008); conditions: HEK293 GAL4-SRC2 luciferase reporter, at 8.9 µM, active compounds read high;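 also: 0% = DMSO-treated cells and 100% = Gossypol at 36 µM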
Nuclear receptor coactivator 2 (Homo sapiens), sequence (Q15596 whole entry, looked up, the tested form may be a part): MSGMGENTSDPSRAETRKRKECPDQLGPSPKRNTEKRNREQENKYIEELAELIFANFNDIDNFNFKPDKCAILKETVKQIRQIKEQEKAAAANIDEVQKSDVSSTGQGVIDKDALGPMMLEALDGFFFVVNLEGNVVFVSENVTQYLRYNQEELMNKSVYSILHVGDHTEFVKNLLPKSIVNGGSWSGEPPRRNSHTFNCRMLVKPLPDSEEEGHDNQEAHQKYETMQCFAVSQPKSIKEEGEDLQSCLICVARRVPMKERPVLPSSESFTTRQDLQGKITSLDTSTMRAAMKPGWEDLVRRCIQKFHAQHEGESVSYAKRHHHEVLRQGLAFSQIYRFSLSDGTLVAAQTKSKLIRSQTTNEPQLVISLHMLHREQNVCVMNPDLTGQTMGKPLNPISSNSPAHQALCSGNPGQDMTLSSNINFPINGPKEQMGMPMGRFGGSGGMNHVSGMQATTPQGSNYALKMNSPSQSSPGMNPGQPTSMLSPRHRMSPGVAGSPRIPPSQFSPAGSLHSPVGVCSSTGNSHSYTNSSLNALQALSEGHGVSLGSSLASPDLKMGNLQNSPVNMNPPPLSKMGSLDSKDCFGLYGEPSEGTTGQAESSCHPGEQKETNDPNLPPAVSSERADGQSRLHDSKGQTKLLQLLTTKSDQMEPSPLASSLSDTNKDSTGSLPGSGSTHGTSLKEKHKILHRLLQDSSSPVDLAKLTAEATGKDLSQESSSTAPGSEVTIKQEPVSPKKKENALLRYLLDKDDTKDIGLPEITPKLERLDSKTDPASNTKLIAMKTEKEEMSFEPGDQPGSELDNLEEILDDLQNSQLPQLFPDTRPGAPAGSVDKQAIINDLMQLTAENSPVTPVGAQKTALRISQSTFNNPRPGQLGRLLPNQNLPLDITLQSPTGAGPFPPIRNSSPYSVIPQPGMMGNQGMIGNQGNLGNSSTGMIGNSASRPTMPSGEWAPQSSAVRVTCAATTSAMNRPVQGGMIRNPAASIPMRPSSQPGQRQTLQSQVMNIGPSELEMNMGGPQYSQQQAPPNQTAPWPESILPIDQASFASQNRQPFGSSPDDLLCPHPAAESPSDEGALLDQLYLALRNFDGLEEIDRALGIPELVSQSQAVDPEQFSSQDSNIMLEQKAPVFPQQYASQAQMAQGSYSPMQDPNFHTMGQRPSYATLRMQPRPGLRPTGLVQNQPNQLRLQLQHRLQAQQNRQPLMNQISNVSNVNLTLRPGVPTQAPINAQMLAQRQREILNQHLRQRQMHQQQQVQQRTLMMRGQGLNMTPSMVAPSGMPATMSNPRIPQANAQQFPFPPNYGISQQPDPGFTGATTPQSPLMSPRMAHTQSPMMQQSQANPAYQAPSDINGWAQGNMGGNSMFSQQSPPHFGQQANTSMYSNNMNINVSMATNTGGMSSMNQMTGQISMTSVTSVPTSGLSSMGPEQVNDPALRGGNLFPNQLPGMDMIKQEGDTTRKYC

Structure (SMILES) | inhibition [1] | inhibition [2]
O=C(Nc1cccc(-c2cccc(Cl)c2)c1)C1CCN(Cc2ccccn2)CC1 | -2.92% | 17.7%
O=C(N/N=C/c1coc2ccc(Cl)cc2c1=O)c1ccncc1 | -13.1% | 31.4%
O=[N+]([O-])c1ccc(-c2ccc(S(=O)(=O)NCCN3CCCC3)cc2)cc1 | 12.2% | 17.4%
Cc1ccc(NCc2nnc(SCC(=O)c3ccccc3)n2Cc2ccco2)c(C)c1 | -11.6% | -16.7%
O=C(O)CCCCCCCCCCC1CCC(O)C1O (stereo unspecified) | 20.8% | 65.3% (active)
COc1ccccc1C(=O)NCc1ccc(-c2nc3ccccc3s2)cc1 | -14% | 22.1%
O=C(Nc1ccnn1C1CCN(C(=O)c2ccc(Cl)cc2)CC1)C1CC1 | -6.97% | -7.33%
Cc1ccc(CS(=O)(=O)c2ncc(Cl)c(C(=O)Nc3ccc(OC(F)F)cc3)n2)cc1 | 76.9% (active) | 28.9%
COC(=O)c1c(NC(=O)CCCC(=O)O)sc2c1CCCCC2 | 29.6% | 53.8% (active)
O=C1/C(=C/c2ccncc2)CCC/C1=C\c1ccncc1 | 89.1% (active) | 98.1% (active)
COCCN(C(=O)CC1C(=O)NCCN1Cc1ccc(-c2ccccc2)cc1)C(C)C (stereo unspecified) | -1.75% | -6.54%
Cc1ccc(Nc2nc(-c3c(C)nc4ccccn34)cs2)cc1 | -16.9% | 20.1%
O=C(C1=NN[C@@H]2C(=O)N(c3cccc(C(F)(F)F)c3)C(=O)[C@H]12)c1ccc2ccccc2n1 | 2.15% | 6.3%
O=C(c1ccccc1F)N1CCN(S(=O)(=O)c2ccc3c(c2)OCCO3)CC1 | 3.25% | 22.9%
COc1cc(C(=O)NCc2ccncc2)cc(Br)c1OCc1ccccc1 | 0.29% | 36.2%
Cc1ccc(NC(=O)COC(=O)C2=NN(c3ccccc3)C(=O)CC2)c(Br)c1 | -16.2% | -37.9%
Cc1c(CCC(=O)N[C@@H](CC(C)C)C(=O)O)c(=O)oc2cc3oc4c(c3cc12)CCCC4 | 37.5% (active) | 69.8% (active)
O=C(Cc1ccc([N+](=O)[O-])cc1)Nc1cccc(C(=O)N2CCCCC2)c1 | 13.5% | 23.7%
Cc1nc2ccccc2c2c1CC(C(C)(Cl)Br)O2 (stereo unspecified) | 5.15% | 29.1%
CC(C)N=C(NS(=O)(=O)c1ccccc1)C(Cl)(Cl)Cl | 7.46% | 28.2%

Structure (SMILES) | inhibition [1] | inhibition [2]
Cc1cc(Br)ccc1NC(=O)CN(C)C(=O)C1CCN(c2ncnc3sc(C)c(C)c23)CC1 | 12.9% | 23%
CCN(CC)S(=O)(=O)c1ccc(NC2c3ccccc3C(=O)N2Cc2ccco2)cc1 (stereo unspecified) | -12.8% | -30.1%
O=C(COC(=O)c1ccc(Br)o1)NCC(=O)Nc1ccc(F)cc1 | -21% | -15.8%
O=C(CCc1nnc(C2CCCCC2)o1)N1CCC(Oc2cccnc2)CC1 | 1.02% | 4.42%
C[n+]1cc2c3c(ccc2c2ccc4cc5c(cc4c21)OCO5)OCO3 | 96% (active) | 98.7% (active)
CC1CCC(C(C)C)C(OCC(O)CN2CCCC(C)C2)C1 (stereo unspecified) | -4.71% | -16.1%
Nc1nonc1C(=O)NCCNCc1cc(Br)ccc1OCc1ccc(F)cc1 | 1.07% | 1.86%
COc1cc(OC)c(C(=O)C=Cc2ccc(OC)c(OC)c2)c(OC)c1 | -5.35% | 6.31%
Cc1cccc(C)c1NC(=O)C[n+]1cc(-c2ccccc2)n2c1CCC2 | -22.3% | -2.7%
CCOC(=O)C1=CCN(S(=O)(=O)c2ccccc2C)C1c1ccc(Cl)c(Cl)c1 (stereo unspecified) | -18.3% | -14%
COc1ccc(OC)c(C2C(C#N)=C(N)Oc3c2c(C)nn3-c2cccc(Cl)c2)c1 (stereo unspecified) | 3% | 4.46%
c1ccc(CCNc2ncnc3scc(C4COc5ccccc5O4)c23)cc1 (stereo unspecified) | -8.4% | -10.3%
Cc1ccc2c(c1)N(C(=O)CCC(=O)NCCCN1CCN(C)CC1)CC(C)O2 (stereo unspecified) | -11.4% | -10.8%
C=C1CCC2C(C)(C)CCC[C@]2(C)[C@H]1CC1=C(O)C(=O)C(CO)=CC1=O (stereo partly specified) | 93.6% (active) | 98.8% (active)
CCn1nc(NC(=O)C(C)C)c2cc3cccc(C)c3nc21 | 3.87% | 15.9%
CC12CCC(=O)C=C1CCC1C2CCC2(C)C(c3csc(N)n3)CCC12 (stereo unspecified) | 10.2% | 24.6%
CCc1ccc(/C=C2\SC(=S)N(CCCC(=O)Nc3cc(C)on3)C2=O)cc1 | 28.9% | 73.4% (active)
CCN(CC)CCNC(=O)c1ccc(NC(=O)c2ccc(S(=O)(=O)N3CCCC3)cc2)cc1 | -4.61% | -8.26%
Cc1c(CCC(=O)N[C@@H](C)C(=O)O)c(=O)oc2cc3oc4c(c3cc12)CCCC4 | 38.8% (active) | 60.1% (active)
C=CCNc1nc2ccccc2nc1NS(=O)(=O)c1ccc(Cl)cc1 | -13.4% | -1.65%

Structure (SMILES) | inhibition [1] | inhibition [2]
Cn1nnnc1Sc1ncnc2scc(-c3cccc(C(F)(F)F)c3)c12 | 36.9% (active) | 52.3% (active)
CCn1c(Oc2ccccc2)nc2c1c(=O)n(C)c(=O)n2C | 8.01% | 42.6%
Nc1cccc(-c2cc3ccccc3oc2=O)c1 | 22.1% | 56.9% (active)
CC1=CC(C)(C)Nc2ccc(OC(=O)C(C)N3C(=O)c4ccccc4C3=O)cc21 (stereo unspecified) | -33.8% | 20.7%
Cc1ccc(C(=O)Nc2nc3ccccc3[nH]2)cc1 | -3.8% | 49.1% (active)
O=c1oc2ccc(C#CC3(O)CCCCC3)cc2cc1-n1cc(-c2ccccn2)nn1 | -8.43% | -3.27%
CCN(CC)C(=O)C1CCCN(c2ncnc3c2cnn3-c2cccc(C)c2)C1 (stereo unspecified) | -13.2% | 30.7%
O=C(N/N=C/c1ccc(O)cc1)c1[nH]c2ccc(Br)cc2c1-c1ccccc1 | -15.2% | -7.94%
CC(=O)c1cccc(NC(=O)c2ccccc2N(C)S(=O)(=O)c2ccc(C)cc2)c1 | -5.87% | 0.15%
O=C(c1ccc(S(=O)(=O)NCc2ccco2)cc1)N1CCN(Cc2ccc3c(c2)OCO3)CC1 | -2.59% | 3.12%
Cc1nnc(SCC2=C(C(=O)O)N3C(=O)C(NC(=O)Cn4nc(C)c(Cl)c4C)C3SC2)s1 (stereo unspecified) | -2.47% | -7.12%
O=C(Nc1nnc(SCCN2CCOCC2)s1)C1CC(=O)N(c2ccccc2)C1 (stereo unspecified) | 1.56% | -15.8%
C=CS(=O)(=O)N(Cc1ccc(C)cc1)[C@@H](CO)C(=O)OC | 17.1% | 63.8% (active)
CCOC(=O)C1=CCN(S(=O)(=O)c2cccc(Cl)c2)C1c1ccc(Cl)c(Cl)c1 (stereo unspecified) | -7.88% | 7.77%
C/C(CC(=O)NC1C2CC3CC(C2)CC1C3)=N\NC(=O)Cc1cccs1 (stereo unspecified) | -16.1% | -8.93%
CC1CCCc2sc3ncn(N)c(=N)c3c21 (stereo unspecified) | -0.69% | 1.19%
C=CC(=O)NN(C)c1ncc(C(F)(F)F)cc1Cl | 15.4% | 7.42%
CCCCN1CC(COCc2ccccc2)Oc2cccc(NCc3cc(OC)c(OC)c(OC)c3)c2S1(=O)=O (stereo unspecified) | -12.2% | 13.4%
